This passage reports Inhibition results from ChEMBL document CHEMBL4513146, “CO-ADD screening of Karazin Kharkiv National University (Ukraine) compounds”.

Each structure is given as a SMILES string. Potency and affinity values are given separately.

For this test, the system named is Staphylococcus aureus. The conditions noted are these: Concentration 32 ug.mL-1;; ASSAY_TEST Inhibition of Bacterial Growth; detection method Absorption (OD600); MEDIA CAMHB; plate type 384well; NBS; CORNING #3640; time 18 hr.
Regarding `COc1cccc(CN(c2ccc(F)cc2)S(=O)(=O)c2cccn3cnnc23)c1`, the Inhibition (commonly the drop in the measured response relative to a control, in per cent) is given as -5.01%.
The same measure for `COc1ccc(NC(=O)Cn2nc3c4cc(-c5ccc(C)cc5)nn4ccn3c2=O)cc1Cl`: -6.7%.
Consider `Cc1ccc(NC(=O)Cn2nc3ccc(-c4ccccc4)nn3c2=O)cc1`, for which the Inhibition was found to be 2.61%.
Regarding `Cc1ccccc1NC(=O)Cn1nc2c(SC3CCCCC3)nccn2c1=O`, the Inhibition stood at 1.84%.
Turning to `O=C(Cn1nc2nc(Nc3ccc(F)cc3)ccn2c1=O)Nc1cc(F)ccc1F`, the Inhibition is 11.9%.
The value for `Cc1nc(-c2ccccc2)cc2nn(CC(=O)Nc3ccc4c(c3)OCO4)c(=O)n12` was 14.7%; that for `COc1ccc(-c2cc3c4nn(CC(=O)Nc5c(C)cc(C)cc5C)c(=O)n4ccn3n2)cc1` was 9.75%; that for `O=S(=O)(c1ccc2nncn2c1)N(Cc1cc(F)cc(F)c1)c1ccccc1` was 0.37%.
The value for `Cc1nnc2c(=O)n(CC(=O)NC3CCCC3)c3ccccc3n12` was 4.23%; that for `CCc1nnc2c(=O)n(CC(=O)Nc3ccc(NC(C)=O)cc3)c3ccccc3n12` was 1.89%.
The value for `Cc1ccc(-c2cc3c4nn(CC(=O)Nc5ccc6c(c5)OCCO6)c(=O)n4ccn3n2)cc1C` was 13.07%; that for `O=C(Cn1nc2c(Sc3cccc(F)c3)nccn2c1=O)Nc1cccc(C(F)(F)F)c1` was 12.33%.
As for `Cc1ccc(NC(=O)Cn2nc3c4cc(-c5ccc(C)c(C)c5)nn4ccn3c2=O)cc1C`, the Inhibition turned out to be 0.99%.
The same measure for `Cc1[nH]c2ccccc2c1C(=O)CSc1nnc2c(=O)n(-c3ccccc3)ccn12`: 16.56%; for `O=C(Cn1nc2c3c4c(sc3ncn2c1=O)CCCC4)NCCc1ccc(Cl)cc1`: 7.1%.
